This is an account of results in PubChem BioAssay (Tox21).

Where “and” joins values, the source holds several entries; their conditions need not be identical. Equal entries are not always repeated. Results filed as inconclusive are left out. Some compounds were tested as several samples or in several runs, with calls that do not always agree. Calls of active or inactive are those of the source. Unless noted, the call rests on the fitted dose curve; in most records, active means well fitted curve in the direction sought with a large enough effect in the repeat runs; inconclusive means weak or mixed curves; inactive means no such curve, though single readings can be large; an effect the other way counts as inactive or inconclusive.

Test [1] is described as follows: qHTS assay to identify small molecule antagonists of the glucocorticoid receptor (GR) signaling pathway - cell viability counter screen (AID 720693). Further: nearly all actives have a fitted effect of over 55% in size. Further: potency means the concentration at half of the fitted maximal effect.
Test [2] in a line: qHTS assay for identifying genotoxic compounds that show differential cytotoxicity against isogenic chicken DT40 cell lines with known DNA damage response pathways - wild type cell line (AID 743012). Further: nearly all actives have a fitted effect of over 60% in size. Further: potency means the concentration at half of the fitted maximal effect. The essentials: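 Viability of DNA repair-proficient chicken DT40 cells was assessed by CellTiter-Glo luminescence following 40 h compound exposure at 37 C/5% CO2.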
The nature of test [3]: qHTS assay for identifying genotoxic compounds that show differential cytotoxicity against isogenic chicken DT40 cell lines with known DNA damage response pathways - Rev3 mutant cell line (AID 743014). Further: nearly all actives have a fitted effect of over 55% in size. Further: potency means the concentration at half of the fitted maximal effect.
A short description of test [4]: qHTS assay for identifying genotoxic compounds that show differential cytotoxicity against isogenic chicken DT40 cell lines with known DNA damage response pathways - Rad54/Ku70 mutant cell line (AID 743015). Further: nearly all actives have a fitted effect of over 60% in size. Further: potency means the concentration at half of the fitted maximal effect.
Test [5] can be described thus: qHTS assay to identify small molecule antagonists of the androgen receptor (AR) signaling pathway - cell viability counter screen (AID 743033; further: nearly all actives have a fitted effect of over 45% in size; further: potency means the concentration at half of the fitted maximal effect).
Test [6] in a line: qHTS assay to identify small molecule antagonists of the androgen receptor (AR) signaling pathway using the MDA cell line - cell viability counter screen (AID 743041; further: nearly all actives have a fitted effect of over 45% in size). The essentials: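 Using the breast carcinoma line MDA-kb2 AR-luc, test chemicals were co-incubated with R1881 for 16 h; CellTiter-Fluor reagent, added at 15.5 h, provided a fluorescence measure of live cells.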

The nature of test [7]: qHTS assay to identify small molecule antagonists of the thyroid receptor (TR) signaling pathway - cell viability counter screen (AID 743064). Further: nearly all actives have a fitted effect of over 50% in size. Further: potency means the concentration at half of the fitted maximal effect. Put shortly: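 Viability of T3-stimulated (1 nM final) GH3.TRE-Luc cells is measured by CellTiter-Fluor fluorescence after 23.5 h compound exposure at 37 °C plus 30 min reagent incubation.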
The target of test [8] is Androgen receptor (Homo sapiens) (UniProt P10275). As to the kind of experiment: qHTS assay to identify small molecule agonists of the androgen receptor (AR) signaling pathway (AID 743036; active means well fitted activation curve with a large enough effect in the signal ratio in the repeat runs, with a control signal flat, not every such curve was filed as active; the % refers to the signal ratio). The essentials:
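Screening used 2,000 AR-bla HEK293 cells per well, treated 16 h at 37C with test compounds in DMSO alongside positive and DMSO-only controls; beta-lactamase activity was then read by LiveBLAzer B/G FRET fluorescence after 2 h at room temperature.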

Test [9] has the same target. As to the kind of experiment: qHTS assay to identify small molecule agonists of the androgen receptor (AR) signaling pathway using the MDA cell line (AID 743040; further: nearly all actives have a fitted effect of over 20% in size). As to conditions: MDA-kb2 AR-luc cells, MMTV luciferase, 16 h, stronger effect = higher value. Put shortly:
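Stable MMTV-luciferase reporter in MDA-kb2 cells; note the promoter carries GR as well as AR response elements. 16 h compound treatment, 37C, 0% CO2; ONE-Glo luminescence endpoint.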

Test [10] shares this target. As to the kind of experiment: qHTS assay to identify small molecule antagonists of the androgen receptor (AR) signaling pathway using the MDA cell line (AID 743042; further: nearly all actives have a fitted effect of over 55% in size; further: potency means the concentration at half of the fitted maximal effect). Put shortly: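 Antagonist mode: compounds plus R1881 agonist added to MDA-kb2 AR-luc cells, incubated 16 h at 37C. Luciferase reporter luminescence quantified, with multiplexed CellTiter-Fluor readout for cell viability.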

The mark [11] stands for this setting: activity change: at 70.3 µM (top of the series).
On the % scale 0 is the no-effect control and ±100 the full control effect.

Chain of Androgen receptor (Homo sapiens) (P10275 whole entry, looked up): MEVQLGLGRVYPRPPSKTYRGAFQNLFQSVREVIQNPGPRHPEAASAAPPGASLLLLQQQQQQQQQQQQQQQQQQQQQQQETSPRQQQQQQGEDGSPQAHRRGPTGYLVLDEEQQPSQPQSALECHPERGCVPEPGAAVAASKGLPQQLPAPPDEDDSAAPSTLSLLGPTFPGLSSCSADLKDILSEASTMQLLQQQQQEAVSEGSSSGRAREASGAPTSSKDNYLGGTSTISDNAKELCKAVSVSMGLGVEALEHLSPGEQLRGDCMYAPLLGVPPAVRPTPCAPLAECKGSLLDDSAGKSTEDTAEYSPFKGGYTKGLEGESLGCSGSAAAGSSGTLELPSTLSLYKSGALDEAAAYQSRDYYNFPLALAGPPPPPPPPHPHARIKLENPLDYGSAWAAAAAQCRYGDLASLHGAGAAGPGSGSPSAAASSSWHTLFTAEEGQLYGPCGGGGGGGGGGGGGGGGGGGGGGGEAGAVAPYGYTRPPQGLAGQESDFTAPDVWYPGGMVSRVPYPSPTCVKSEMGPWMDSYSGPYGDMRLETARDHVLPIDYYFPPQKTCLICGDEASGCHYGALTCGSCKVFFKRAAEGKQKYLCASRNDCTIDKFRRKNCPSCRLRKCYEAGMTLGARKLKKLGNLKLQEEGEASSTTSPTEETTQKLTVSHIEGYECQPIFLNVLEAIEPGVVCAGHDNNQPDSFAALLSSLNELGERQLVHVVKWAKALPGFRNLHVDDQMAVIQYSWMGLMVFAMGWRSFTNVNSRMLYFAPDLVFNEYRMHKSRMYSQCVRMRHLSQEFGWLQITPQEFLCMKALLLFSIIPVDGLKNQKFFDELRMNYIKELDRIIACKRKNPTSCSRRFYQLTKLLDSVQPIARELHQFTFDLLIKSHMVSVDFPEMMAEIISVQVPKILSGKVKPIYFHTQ

As for `Cc1ccc(N)c(N)c1`, the Potency result in test [1], in test [5] and in test [6] was “inactive” in each case. For the same compound, the Potency in test [2] is 54.6 µM (active) and 17.2 µM (active); in test [3] it was 30.7 µM (active) and 21.7 µM (active); in test [4], 48.7 µM (active) and 21.7 µM (active); in test [7], 13.7 µM (active) and 24.3 µM (active).
In the case of `CN(C)c1ccc(C(=O)c2ccc(N(C)C)cc2)cc1`, the Potency result in test [1], in test [5] and in [6] was “inactive” in each case. The Potency in test [2] was 1.52 µM (active) and 1.37 µM (active); in [3], 762 nM (active) and 969 nM (active); in test [4], 1.35 µM (active) and 1.37 µM (active); in test [7] it was 30.3 µM (active) and inactive.
`c1ccc(N=Nc2ccccc2)cc1`: the Potency entry in [1], in test [2], in test [3], in [4], in [5] and in test [6] was “inactive” each time. The Potency result in test [7] is “inactive”.
With `Clc1nc(Cl)nc(Cl)n1`, the Potency result in test [1], in test [5], in test [6] and in test [7] was “inactive” throughout. The Potency in [2] was 15.4 µM (active); in test [3], “inactive and 15.4 µM (active)”; in [4] it was “inactive and 13.7 µM (active)”.
Take `NCc1cccnc1`: the Potency entry in test [1], in test [2], in [3], in [4], in [5] and in test [6] was “inactive” in each case. Moreover, the Potency entry in test [7] is “inactive”.
`CCOc1cc(C=O)ccc1O`: the Potency entry in test [1], in test [2], in test [3], in test [4], in test [5] and in test [6] was “inactive” each time. The Potency result in [7] was “inactive”.
Turning to `C=CCc1ccc(OC)cc1`, the Potency result in [1], in test [2], in [4], in [5], in [6] and in [7] was “inactive” in each case. Also, in test [3], the Potency is 26.5 µM (active).
Regarding `CCCCN(CCCC)N=O`, the Potency result in [1], in test [2], in test [3], in test [4], in test [5] and in [6] was “inactive” each time. Further, the Potency result in test [7] is “inactive”.
For the compound `CCCCNC(=O)n1c(NC(=O)OC)nc2ccccc21`, the Potency result in test [1], in test [8], in test [9] (setting [11]), in test [6] and in [10] was “inactive” in each case. Further, the Potency in test [2] is 9.64 µM (active) and 8.63 µM (active); in [3], 5.42 µM (active) and 6.86 µM (active); in test [4] it was 6.82 µM (active) and 8.63 µM (active).
On to `Nc1ccc(-c2ccccc2)cc1`, for which the Potency result in [1], in test [5], in [6] and in [7] was “inactive” each time. Also, the Potency entry is “inactive and 54.5 µM (active)” in test [2]; “inactive and 54.5 µM (active)” in [3]; “inactive and 30.6 µM (active)” in test [4].
Turning to `N#Cc1cc(Br)c(O)c(Br)c1`, the Potency result in test [1], in [6] and in [7] was “inactive” each time. For the same compound, the activity change was -6.84% (active) in [9] (setting [11]) and -3.58% (inactive) in [9] (at 70.3 µM (top of the series)). For the same compound, in test [10], the Potency was 61.1 µM (active).
As to `CC(C)c1ccc(CO)cc1`, the Potency entry in test [1], in test [2], in test [3], in test [4], in test [5] and in test [6] was “inactive” each time. Also, the Potency result in [7] was “inactive”.
As to `Oc1c(Cl)c(Cl)c(Cl)c(Cl)c1Cl`, the Potency entry in [3] and in test [6] was “inactive” each time. Further, the results for the Potency in test [5] and in [7] were 21.4 µM (active) and 26.8 µM (active), respectively.
For `NNC(N)=S`, the Potency result in test [1] and in test [7] was “inactive” in each case. Also, the Potency in [2] was 28.4 µM (active); in [3], 20.1 µM (active); in test [4], 28.4 µM (active); in test [5] it was 14.3 µM (active).
`O=c1oc2ccccc2c(O)c1C(CC(O)c1ccc(-c2ccc(Br)cc2)cc1)c1ccccc1` (configuration not stated): the Potency in test [1] is 23.9 µM (active) and 46.3 µM (active). For the same compound, the Potency entry in test [2], in test [3], in test [5] and in test [6] was “inactive” in each case.
With `CCOCN(C(=O)CCl)c1c(C)cccc1CC`, the Potency entry in [1], in test [5], in [6] and in test [7] was “inactive” each time. The Potency in test [2] was 51.4 µM (active) and 17.2 µM (active); in test [3], 7.27 µM (active) and 6.11 µM (active); in test [4] it was 20.5 µM (active) and 7.7 µM (active).
Consider `C[C@]12CCC(=O)C[C@@H]1CC[C@@H]1[C@@H]2CC[C@]2(C)[C@@H](O)CC[C@@H]12`, for which the Potency in test [2] was 26.6 µM (active) and inactive. For the same compound, the Potency result in test [4], in [5], in test [6] and in test [7] was “inactive” in each case.
Regarding `Nc1ccc(Cl)cc1N`, the Potency was 42.3 µM (active) in [4] and 42 µM (active) in [7]. Further, the Potency result in test [6] and in [10] was “inactive” each time.
As to `C[C@]12CCC(=O)C(O)=C1CC[C@@H]1[C@@H]2CC[C@]2(C)C(=O)CC[C@@H]12`, the Potency result in test [1], in test [5], in test [6] and in [7] was “inactive” each time. Further, the Potency was 29.8 µM (active) and 26.6 µM (active) in test [2]; 29.8 µM (active) and 26.6 µM (active) in test [4].
With `COP(=S)(OC)Oc1ccc([N+](=O)[O-])cc1`, the Potency result in test [1], in test [5], in test [6] and in test [7] was “inactive” in each case.
`c1ccc(-c2cccc(-c3ccccc3)c2)cc1`: the Potency entry in [1], in [5], in test [6] and in [7] was “inactive” throughout.
As to `CC1(C)C(C=C(Cl)Cl)C1C(=O)OC(C#N)c1cccc(Oc2ccccc2)c1` (configuration not stated), the Potency result in test [1], in [3], in test [5], in [6] and in [7] was “inactive” throughout. Further, in test [4], the Potency is 61.1 µM (active).
In the case of `CN(C)C(=O)Nc1ccc(Cl)cc1`, the Potency entry in test [1], in [2], in test [5], in test [6] and in [7] was “inactive” throughout.
With `Oc1cc(Cl)ccc1Oc1ccc(Cl)cc1Cl`, the Potency was 7.02 µM (active) in test [2]; 11.4 µM (active) in test [3]; 26.6 µM (active) and 10.3 µM (active) in test [4]; 11.5 µM (active) in test [7]. Moreover, the Potency entry in test [5] and in test [6] was “inactive” in each case.
Turning to `NC(=S)Nc1ccccc1`, the Potency entry in test [1], in [2], in test [3], in test [4], in test [5] and in test [6] was “inactive” in each case. For the same compound, the Potency entry in test [7] was “inactive”.
As for `CCN(CC)N=O`, the Potency entry in test [1], in test [2], in test [3], in [4], in [5] and in test [6] was “inactive” each time. In addition, the Potency entry in [7] is “inactive”.
With `N[C@@H](Cc1ccc(N(CCCl)CCCl)cc1)C(=O)O`, the Potency entry in [1], in test [5] and in test [6] was “inactive” each time. Also, the Potency in test [2] was 944 nM (active) and 8.28 µM (active); in [3], 75 nM (active) and 117 nM (active); in [4] it was 2.37 µM (active) and 8.28 µM (active); in [7] it was 10.6 µM (active) and 26.2 µM (active).
